Experimental data from PubChem BioAssay (Tox21).
Results filed as inconclusive are left out. Activity calls are given as the source filed them. The call rests on the fitted dose curve; in most records, active means well fitted activation curve with a large enough effect in the repeat runs; inconclusive means weak or mixed curves; inactive means flat fitted curve, though single readings scatter.

Experiment: A CellTox Green Cytotoxicity Assay to monitor cytotoxicity in HepG2 cells - 24 hour (AID 1224878); further: nearly all actives have a fitted effect of over 45% in size
Details: CellTox Green fluorescence; series mostly up to 76.8 µM; cytotoxicity: at the top concentration
From the text: National Center for Advancing Translational Sciences [NCATS]
NIH Chemical Genomics Center [NCGC]
U.S. Environmental Protection Agency [EPA]
National Institutes of Environmental Health Sciences [NIEHS]
National Toxicology Program [NTP]
Cell-based models are critical for drug discovery. Determining the natural cytotoxic effects resulting from test compounds is an essential research activity. A CellTox Green Cytotoxicity Assay to monitor cytotoxicity in real time of continues cell culture during 40 hours of the compound treatment was used to screen Tox21 10K library compounds in HepG2 cells. CellTox Green Cytotoxicity Assay is a nonlytic, homogeneous, biofluorescent method to measure cytotoxicity in cell culture after experimental manipulation. The assay system uses a proprietary asymmetric cyanine dye that is excluded from viable cells but preferentially stains the dead cell's DNA. […] Viable cells produce no appreciable increases in fluorescence. Therefore, the fluorescence signal produced by the binding interaction with dead cell DNA is proportional to cytotoxicity.
The mixture of HepG2 cell suspension and reagents were dispensed at 600cells/6 ul/well in 1536-well tissue culture treated black solid bottom plates using a Multidrop dispenser. After the assay plates were incubated at a 37 C/5% CO2 incubator for 5 hours, 23 nL of compounds dissolved in DMSO, positive and negative controls was transferred to the assay plate by a pintool work station. The plates were incubated at 37 C for 40 hours. The fluorescence intensity were measured at 0h, 8h, 16h, 24h, 32h and 40h time points using ViewLux plate reader during compound treatment.
On the % scale 0 is the no-effect control and ±100 the full control effect; potency means the concentration at half of the fitted maximal effect.

Compound	cytotoxicity	Potency
CC1CCN(CCCC(=O)c2ccc(F)cc2)CC1	-9.72% [at 35.3 µM] (inactive)	
O=C1C(CCS(=O)c2ccccc2)C(=O)N(c2ccccc2)N1c1ccccc1 (stereo not given)	11.9% [at 35.3 µM] (inactive)	
Nc1nc(F)nc2c1ncn2[C@@H]1O[C@H](CO)[C@@H](O)[C@@H]1O	-12.5% [at 35.3 µM] (inactive)	
NS(=O)(=O)c1cc(C2(O)NC(=O)c3ccccc32)ccc1Cl (stereo not given)	0.0915% [at 35.3 µM] (inactive)	
CCCC(=O)O[C@]1(C(=O)CCl)[C@@H](C)C[C@H]2[C@@H]3CCC4=CC(=O)C=C[C@]4(C)[C@@]3(F)C(=O)C[C@@]21C	-9.54% [at 35.3 µM] (inactive)	
CCCCC=O	6.29% (inactive)	
CCC(C)(C)C1CCC(OC)CC1 (stereo not given)	3.25% (inactive)	
CN(C)C(=O)C(CCN1CCC(O)(c2ccc(Cl)cc2)CC1)(c1ccccc1)c1ccccc1		15.1 µM (active)
COC(=O)C1=C(C)NC(C)=C(C(=O)OCC(C)=O)C1c1ccccc1[N+](=O)[O-] (stereo not given)	-0.0076% [at 35.3 µM] (inactive)	
c1ccc2cnncc2c1	-0.842% (inactive)	
CCCCCCC(=O)OCC	10.8% (inactive)	
C1COCCO1	5.99% (inactive)	
Fc1ccccc1-c1ccccc1	19.2% (inactive)	
CCCC(C)CO (stereo not given)	-6.71% (inactive)	
NS(=O)(=O)c1cc2c(cc1Cl)NC(CSCc1ccccc1)=NS2(=O)=O	-4.01% [at 35.3 µM] (inactive)	
O=C(O)c1ccc[n+]([O-])c1	-4.64% [at 35.3 µM] (inactive)	
O=S(=O)(c1cccc2cnccc12)N1CCCNCC1	19% [at 35.3 µM] (inactive)	
N#CCc1ccccc1[N+](=O)[O-]	-2.87% (inactive)	
CSc1ccc(C=O)cc1	-1.81% (inactive)	
O=C(O)c1ccccc1S	-1.75% [at 35.3 µM] (inactive)	

Compound	cytotoxicity	Potency
OCC(CO)(CO)COCC(CO)(CO)CO	-3.14% (inactive)	
CC(C)COC(=O)c1ccccc1O	3.66% (inactive)	
NC(=O)Nc1nc2ccccc2[nH]1	-1.01% (inactive)	
Cc1ccc(Nc2ccc(O)c3c2C(=O)c2ccccc2C3=O)cc1	-7.53% (inactive)	
CCCCCCOC(=O)CC(CC(=O)OCCCCCC)(OC(=O)CCC)C(=O)OCCCCCC	-7.33% (inactive)	
C[N+](C)(C)CC[N+]1(C)Cc2c(Cl)c(Cl)c(Cl)c(Cl)c2C1	-4.18% [at 35.3 µM] (inactive)	
CN(C)N=Nc1ccccc1	-3.53% (inactive)	
COCCOC(=O)CC#N	-16% (inactive)	
CCCOCC(C)OCC(C)O (stereo not given)	11.3% (inactive)	
CC(C)[N+](C)(C)CC(O)COc1cccc2ccccc12 (stereo not given)	-6.68% [at 35.3 µM] (inactive)	
CN(C)C(=O)Nc1ccccc1	-2.9% (inactive)	
CCCCOCC(C)OCC(C)O (stereo not given)	0.922% (inactive)	
C1C2OC2C2C1C1CC2C2OC12 (stereo not given)	3.64% (inactive)	
Cc1ncc(CSSCc2cnc(C)c(O)c2CO)c(CO)c1O	-8.36% [at 35.3 µM] (inactive)	
COc1ccc(COC=O)cc1	-5.43% (inactive)	
O=C(O)/C=C/c1ccc(/C=C/C(=O)O)cc1	1.09% [at 35.3 µM] (inactive)	
NC1CCN(c2cccc(Cl)n2)CC1	0.296% [at 35.3 µM] (inactive)	
Cc1onc(-c2ccccc2)c1-c1ccc(S(N)(=O)=O)cc1	1.56% [at 35.3 µM] (inactive)	
OC[C@H]1O[C@@H]2O[C@H]3[C@H](O)[C@@H](O)[C@@H](O[C@H]4[C@H](O)[C@@H](O)[C@@H](O[C@H]5[C@H](O)[C@@H](O)[C@@H](O[C@H]6[C@H](O)[C@@H](O)[C@@H](O[C@H]7[C@H](O)[C@@H](O)[C@@H](O[C@H]8[C@H](O)[C@@H](O)[C@@H](O[C@H]9[C@H](O)[C@@H](O)[C@@H](O[C@H]1[C@H](O)[C@H]2O)O[C@@H]9CO)O[C@@H]8CO)O[C@@H]7CO)O[C@@H]6CO)O[C@@H]5CO)O[C@@H]4CO)O[C@@H]3CO	-0.711% [at 35.3 µM] (inactive)	
O=[N+]([O-])c1ccc(Oc2ccc([N+](=O)[O-])cc2)cc1	-6.42% (inactive)	
